# According to PubChem BioAssay (Tox21):
# Where “and” joins values, the source holds several entries; their conditions need not be identical. Equal values may be shown once. Inconclusive results are not listed. Entries that show only a call come without a potency. More than one record can exist for a structure, and the calls need not agree. Calls of active or inactive are those of the source. Unless noted, calls follow the shape of the full dose curve.
# What was measured:
# [1] = qHTS assay to identify small molecule agonists of the peroxisome proliferator-activated receptor delta (PPARd) signaling pathway - cell viability counter screen (AID 743211; active = well fitted curve in the direction sought with a large enough effect in the repeat runs; an effect the other way counts as inactive or inconclusive; also: nearly all actives have a fitted effect of over 55% in size)
# In short: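 Viability was measured as CellTiter-Glo luminescence (30 min, room temperature) in the same wells as the beta-lactamase readout. GeneBLAzer PPARd UAS-bla HEK293H cells received compound after 5 h plating and were incubated 17 h at 37 C.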
# [2] = target: Peroxisome proliferator-activated receptor delta (Homo sapiens) (UniProt Q03181); assay: qHTS assay to identify small molecule agonists of the peroxisome proliferator-activated receptor delta (PPARd) signaling pathway (AID 743212)
# Sequence of Peroxisome proliferator-activated receptor delta (Homo sapiens) (Q03181 whole entry, looked up): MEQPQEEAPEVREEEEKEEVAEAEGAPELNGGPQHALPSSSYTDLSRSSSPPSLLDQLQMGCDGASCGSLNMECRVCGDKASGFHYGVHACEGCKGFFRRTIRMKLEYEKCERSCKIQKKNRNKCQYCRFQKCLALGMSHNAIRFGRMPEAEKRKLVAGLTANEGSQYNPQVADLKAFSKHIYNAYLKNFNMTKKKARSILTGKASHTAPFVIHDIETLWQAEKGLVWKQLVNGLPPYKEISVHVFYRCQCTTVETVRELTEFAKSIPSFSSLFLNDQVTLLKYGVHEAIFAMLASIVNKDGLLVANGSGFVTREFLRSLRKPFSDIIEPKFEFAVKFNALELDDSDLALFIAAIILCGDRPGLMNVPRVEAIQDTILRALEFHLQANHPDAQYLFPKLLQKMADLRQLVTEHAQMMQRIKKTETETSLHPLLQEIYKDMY
# In short: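 GeneBLAzer UAS-bla HEK293H cells carrying a PPARδ construct were exposed to compounds at 37 °C. Beta-lactamase activity was read by FRET fluorescence after 2 h at room temperature with LiveBLAzer B/G substrate.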
# [3] = qHTS assay to identify small molecule antagonists of the peroxisome proliferator-activated receptor delta (PPARd) signaling pathway - cell viability counter screen (AID 743213; active = well fitted curve in the direction sought with a large enough effect in the repeat runs; an effect the other way counts as inactive or inconclusive; also: nearly all actives have a fitted effect of over 50% in size)
# In short: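 PPARd-bla HEK293H cells (3000/well) got compound plus 300 nM L165041 agonist for 17 h at 37 C. Viability in the same wells came from CellTiter-Glo luminescence after 30 min at room temperature.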
# [4] = target: Peroxisome proliferator-activated receptor delta (Homo sapiens) (UniProt Q03181); assay: qHTS assay to identify small molecule antagonists of the peroxisome proliferator-activated receptor delta (PPARd) signaling pathway (AID 743215; active = well fitted inhibition curve with a large enough effect in the signal ratio in the repeat runs, not every such curve was filed as active; the % refers to the signal ratio;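 also: cells stimulated with agonist L165041 at 300 nM final during compound exposure; series mostly up to about 62 µM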)
# In short: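 Read-out is beta-lactamase FRET fluorescence, measured 2 h after substrate addition at room temperature. Beforehand, UAS-bla HEK293H cells carrying the PPARd reporter were exposed to compounds with L165041 at 300 nM final for 17 h at 37 C.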
# [5] = qHTS assay to identify small molecule agonists of the farnesoid-X-receptor (FXR) signaling pathway - cell viability counter screen (AID 743218; active = well fitted curve in the direction sought with a large enough effect in the repeat runs; an effect the other way counts as inactive or inconclusive; also: nearly all actives have a fitted effect of over 45% in size)
# In short: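 HEK 293T FXR-bla cells; 5 h pre-incubation, 16 h compound exposure at 37 C; LiveBLAzer substrate 2 h RT, then CellTiter-Glo 30 min RT, luminescence.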
# [6] = qHTS assay to identify small molecule antagonists of the farnesoid-X-receptor (FXR) signaling pathway - cell viability counter screen (AID 743221; active = well fitted cell-killing curve with a large enough effect in the repeat runs, not every such curve was filed as active; also: nearly all actives have a fitted effect of over 50% in size)
# In short: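 Cytotoxicity counter screen run in the FXR-bla reporter wells: HEK 293T cells exposed to compound with 50 uM (final) chenodeoxycholic acid for 16 h, 37 C, then viability measured by CellTiter-Glo luminescence after 30 min, room temperature.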
# [7] = qHTS assay to identify small molecule agonists of the vitamin D receptor (VDR) signaling pathway - cell viability counter screen (AID 743224; active = well fitted curve in the direction sought with a large enough effect in the repeat runs; an effect the other way counts as inactive or inconclusive; also: series mostly up to about 63 µM; nearly all actives have a fitted effect of over 50% in size)
# In short: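 Luminescence from CellTiter-Glo, read after 30 min at room temperature, reports viability of VDR-bla cells treated with compounds for 16 h at 37C in the wells used for the beta-lactamase FRET read.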
# [8] = qHTS assay to identify small molecule antagonists of the vitamin D receptor (VDR) signaling pathway - cell viability counter screen (AID 743225; active = well fitted curve in the direction sought with a large enough effect in the repeat runs; an effect the other way counts as inactive or inconclusive; also: nearly all actives have a fitted effect of over 50% in size)
# In short: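 Cytotoxicity counter screen read by CellTiter-Glo luminescence (30 min, room temperature) in the same wells as the VDR-bla antagonist readout. HEK 293T VDR-UAS-bla cells had 16 h at 37C with compound and 3 nM (final) 1-alpha,25-dihydroxyvitamin D3, then 2 h with FRET substrate.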
# [9] = qHTS assay to identify small molecule agonists of the NFkB signaling pathway - cell viability counter screen (AID 1159515); also: series mostly up to about 61 µM; nearly all actives have a fitted effect of over 55% in size
# In short: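 Luminescence from CellTiter-Glo (30 min, room temperature) gives viability, measured in the same wells as the beta-lactamase reporter read. Cells were NFkB-bla ME-180, 2,000 per well, treated 5 hr with compounds.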
# [10] = qHTS assay to identify small molecule agonists of the endoplasmic reticulum stress response signaling pathway (AID 1159516; active = well fitted activation curve with a large enough effect in the signal ratio in the repeat runs, not every such curve was filed as active; the % refers to the signal ratio)
# In short: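 Read-out is beta-lactamase cleavage of a FRET substrate (405 nm excitation; 460 and 530 nm emissions) in ESRE-bla HeLa cells after a 5 hr compound exposure at 37 C. Substrate incubation ran 2 hr at room temperature.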
# [11] = qHTS assay to identify small molecule agonists of the endoplasmic reticulum stress response signaling pathway - cell viability counter screen (AID 1159517)
# In short: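 ESRE-bla HeLa cells, 1,500 per well, seeded overnight then treated with compounds for 5 hr at 37 C. After the beta-lactamase read, viability in the same wells is measured by CellTiter-Glo luminescence after 30 min at room temperature.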
# [12] = qHTS assay to identify small molecule antagonists of the retinoid-related orphan receptor gamma (ROR-gamma) signaling pathway - cell viability counter screen (AID 1159520; active = well fitted curve in the direction sought with a large enough effect in the repeat runs; an effect the other way counts as inactive or inconclusive; also: nearly all actives have a fitted effect of over 50% in size)
# In short: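 Tet-on ROR gamma CHO cells were given compounds for 2 hr, then doxycycline hyclate at 1 uM final, and incubated 16 hr at 37 C. Viability was measured as ATP content by CellTiter-Glo luminescence.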
# [13] = target: Nuclear receptor ROR-gamma (Homo sapiens) (UniProt P51449); assay: qHTS assay to identify small molecule antagonists of the retinoid-related orphan receptor gamma (ROR-gamma) signaling pathway (AID 1159521; active = well fitted curve in the direction sought with a large enough effect in the repeat runs; an effect the other way counts as inactive or inconclusive; also: nearly all actives have a fitted effect of over 50% in size; also: potency is read from the fitted curve at half-maximal effect)
# In short: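 Antagonist read-out: drop in luminescence (ONE-Glo) from an RORE-LUC reporter in CHO cells with doxycycline-inducible ROR-gamma; 2 hr compound pretreatment, 1 uM doxycycline, 16 hr incubation at 37 C.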
# [14] = qHTS assay to identify small molecule agonists of the AP-1 signaling pathway - cell viability counter screen (AID 1159525); also: nearly all actives have a fitted effect of over 55% in size
# In short: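 AP-1-bla ME-180 cells in Opti-MEM with 0.5% dialyzed FBS, compound exposure 5 h at 37 C in 15-point titration. Viability read in the same wells as ATP content by CellTiter-Glo luminescence, normalised to tetra-n-octylammonium bromide and DMSO controls.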
# [15] = qHTS assay to identify small molecule agonists of the AP-1 signaling pathway (AID 1159526)
# [16] = target: Retinoic acid receptor RXR-alpha (Homo sapiens) (UniProt P19793); assay: qHTS assay to identify small molecule agonists of the RXR signaling pathway (AID 1159527); also: nearly all actives have a fitted effect of over 35% in size; also: potency is read from the fitted curve at half-maximal effect
# Sequence of Retinoic acid receptor RXR-alpha (Homo sapiens) (P19793 whole entry, looked up): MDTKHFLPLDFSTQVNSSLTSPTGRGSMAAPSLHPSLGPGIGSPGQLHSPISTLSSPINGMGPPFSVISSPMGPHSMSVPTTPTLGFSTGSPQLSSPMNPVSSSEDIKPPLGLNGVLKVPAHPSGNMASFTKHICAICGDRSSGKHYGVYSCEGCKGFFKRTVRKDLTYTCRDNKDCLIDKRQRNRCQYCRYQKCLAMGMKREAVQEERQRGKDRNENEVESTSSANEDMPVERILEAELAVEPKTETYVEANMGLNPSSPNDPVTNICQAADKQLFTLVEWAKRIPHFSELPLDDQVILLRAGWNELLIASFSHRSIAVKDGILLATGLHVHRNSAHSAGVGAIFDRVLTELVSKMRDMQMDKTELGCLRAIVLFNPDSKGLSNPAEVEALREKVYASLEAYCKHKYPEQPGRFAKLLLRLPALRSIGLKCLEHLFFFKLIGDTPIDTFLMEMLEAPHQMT
# In short: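 Agonist-mode beta-lactamase reporter assay: HEK 293T RXR-alpha-UAS-bla cells treated 16 hr at 37 C with compounds, 9-cis retinoic acid as positive control. LiveBLAzer FRET substrate, 405 nm excitation, 460/530 nm emission.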
# [17] = target: Vitamin D3 receptor (Homo sapiens) (UniProt P11473); assay: qHTS assay to identify small molecule agonists of the vitamin D receptor (VDR) signaling pathway (AID 743222)
# Sequence of Vitamin D3 receptor (Homo sapiens) (P11473 whole entry, looked up): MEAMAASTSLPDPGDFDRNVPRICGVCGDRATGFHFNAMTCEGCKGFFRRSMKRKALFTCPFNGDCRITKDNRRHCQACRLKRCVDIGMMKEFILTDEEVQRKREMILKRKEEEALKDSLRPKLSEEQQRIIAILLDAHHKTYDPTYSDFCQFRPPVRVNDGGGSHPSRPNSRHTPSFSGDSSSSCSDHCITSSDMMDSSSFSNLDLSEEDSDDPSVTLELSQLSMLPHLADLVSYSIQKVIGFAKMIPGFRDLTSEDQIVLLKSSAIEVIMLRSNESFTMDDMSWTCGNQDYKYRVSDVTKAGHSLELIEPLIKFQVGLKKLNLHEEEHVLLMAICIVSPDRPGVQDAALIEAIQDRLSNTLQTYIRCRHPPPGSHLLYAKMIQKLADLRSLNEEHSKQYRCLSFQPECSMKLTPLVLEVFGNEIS
# In short: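 VDR-bla cells, 2,000/well; 4 h preincubation 37C; cpd (DMSO) 16 h; LiveBLAzer B/G substrate 2 h RT; fluorescence intensity read.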
# [18] = target: Vitamin D3 receptor (Homo sapiens) (UniProt P11473); assay: qHTS assay to identify small molecule antagonists of the vitamin D receptor (VDR) signaling pathway (AID 743223; active = well fitted inhibition curve with a large enough effect in the signal ratio in the repeat runs, not every such curve was filed as active; the % refers to the signal ratio)
# In short: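 Antagonist mode: compound added to VDR-bla cells alongside agonist 1alpha,25-dihydroxyvitamin D3 (3 nM final), incubation 16 h at 37C. Read-out is LiveBLAzer FRET fluorescence, 2 h at room temperature.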
# [19] = target: Bile acid receptor (Homo sapiens) (UniProt Q96RI1); assay: qHTS assay to identify small molecule antagonists of the farnesoid-X-receptor (FXR) signaling pathway (AID 743217; active = well fitted inhibition curve with a large enough effect in the signal ratio in the repeat runs, not every such curve was filed as active; the % refers to the signal ratio)
# Sequence of Bile acid receptor (Homo sapiens) (Q96RI1 whole entry, looked up): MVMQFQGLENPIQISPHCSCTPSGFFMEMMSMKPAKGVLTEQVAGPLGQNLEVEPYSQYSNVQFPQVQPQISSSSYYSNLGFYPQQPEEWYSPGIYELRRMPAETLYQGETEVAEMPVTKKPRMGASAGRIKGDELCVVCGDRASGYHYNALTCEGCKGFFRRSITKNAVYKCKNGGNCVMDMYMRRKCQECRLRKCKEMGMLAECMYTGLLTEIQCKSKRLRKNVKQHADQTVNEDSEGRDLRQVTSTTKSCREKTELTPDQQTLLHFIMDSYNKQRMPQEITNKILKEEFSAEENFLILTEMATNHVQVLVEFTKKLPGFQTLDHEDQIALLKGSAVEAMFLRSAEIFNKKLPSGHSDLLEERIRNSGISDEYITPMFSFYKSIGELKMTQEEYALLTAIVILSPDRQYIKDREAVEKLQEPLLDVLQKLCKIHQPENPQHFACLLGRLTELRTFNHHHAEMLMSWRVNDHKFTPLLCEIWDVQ
# In short: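 HEK 293T FXR-UAS-bla, 5000 cells/well; compound + CDCA 50 uM final; 16 h, 37 °C; B/G FRET substrate 2 h RT; fluorescence.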
# [20] = target: Bile acid receptor (Homo sapiens) (UniProt Q96RI1); assay: qHTS assay to identify small molecule agonists of the farnesoid-X-receptor (FXR) signaling pathway (AID 743220; active = well fitted activation curve with a large enough effect in the signal ratio in the repeat runs, not every such curve was filed as active; the % refers to the signal ratio)
# In short: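 Beta-lactamase reporter under UAS control in GeneBLAzer FXR HEK 293T cells (5000/well) measured with LiveBLAzer FRET substrate after 2 h at room temperature. Compound exposure lasted 16 h at 37C.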
SMILES,Potency [1],Potency [2],Potency [3],Potency [4],Potency [5],Potency [6],Potency [7],Potency [8],Potency [9],Potency [10],Potency [11],Potency [12],Potency [13],Potency [14],outcome [15],Potency [16],outcome [17],Potency [18],Potency [19],Potency [20]
CC(=O)OC/C=C(\C)CCC=C(C)C,inactive,inactive,inactive,inactive,inactive,inactive,inactive,inactive,inactive,inactive,inactive,inactive,inactive,inactive,inactive,inactive,,,,
O=C(c1ccccc1)c1ccc(O)c(O)c1O,inactive,inactive,inactive,,inactive,inactive,inactive,inactive,inactive,inactive,inactive,inactive,inactive,inactive,inactive,inactive,inactive,inactive,,
Cc1ccccc1Cl,inactive,inactive,,inactive,inactive,inactive,inactive,inactive,inactive,inactive,inactive,inactive,inactive,inactive,inactive,inactive,inactive,inactive,inactive,inactive
Cc1ccc([N+](=O)[O-])cc1N,inactive,inactive,inactive,inactive,inactive,inactive,inactive,inactive,inactive,inactive,inactive,inactive,inactive,inactive,inactive,21.8 µM (active) and inactive,inactive,inactive,inactive,inactive
Cc1ccc(C)c(S(=O)(=O)O)c1,inactive,inactive,inactive,inactive,inactive,inactive,inactive,inactive,inactive,inactive,inactive,inactive,inactive,inactive,inactive,inactive,inactive,inactive,,
CCCCCCCCO,inactive,inactive,inactive,inactive,inactive,inactive,inactive,inactive,inactive,inactive,inactive,inactive,inactive,inactive,inactive,inactive,inactive,inactive,,
C=C(CC(=O)O)C(=O)O,inactive,inactive,,inactive,inactive,inactive,inactive,inactive,inactive,inactive,inactive,inactive,inactive,inactive,inactive,inactive,inactive,inactive,inactive,inactive
CCCOCC(C)O (stereo not drawn),inactive,inactive,inactive,inactive,inactive,inactive,inactive,inactive,inactive,inactive,inactive,inactive,inactive,inactive,inactive,inactive,inactive,inactive,,
Cc1ccccc1C=O,inactive,inactive,inactive,inactive,inactive,inactive,inactive,inactive,inactive,inactive,inactive,inactive,inactive,inactive,inactive,inactive,inactive,inactive,,
CN1Cc2c(N)cccc2C(c2ccccc2)C1 (stereo not drawn),inactive,inactive,inactive,inactive,inactive,inactive,inactive,inactive,inactive,inactive,inactive,inactive,inactive,inactive,inactive,inactive,,,,
CCOC(=O)c1ccc(O)cc1,inactive,inactive,inactive,inactive,inactive,inactive,inactive,inactive,inactive,inactive,inactive,inactive,inactive,inactive,inactive,inactive,inactive,inactive,inactive,inactive
COCN(COC)c1nc(N(COC)COC)nc(N(COC)COC)n1,inactive,inactive,,inactive,inactive,inactive,inactive,inactive,inactive,inactive,inactive,inactive,inactive,inactive,inactive,inactive,inactive,inactive,inactive,inactive
CC(C)(CO)CO,inactive,inactive,inactive,inactive,inactive,inactive,inactive,inactive,inactive,inactive,inactive,inactive,inactive,inactive,inactive,inactive,,,,
NC(=O)c1ncn([C@@H]2O[C@H](CO)[C@@H](O)[C@H]2O)n1,inactive,inactive,,inactive,inactive,inactive,,,inactive,inactive,inactive,inactive,4.56 µM (active) and 3.76 µM (active),inactive,inactive,inactive,,,,
CO[Si](CCCNCCN)(OC)OC,inactive,inactive,inactive,inactive,inactive,inactive,inactive,inactive,inactive,inactive,inactive,inactive,inactive,inactive,inactive,inactive,inactive,inactive,,
Nc1cccc(C(F)(F)F)c1,inactive,inactive,inactive,inactive,inactive,inactive,inactive,inactive,inactive,inactive,inactive,inactive,inactive,inactive,inactive,inactive,,,inactive,inactive
